Assay results as given in the supplement of paper PMC10849652.
Of roughly 7,900 targets only a part is listed; those with a hit were picked by preference. About 0.6% of all pairs of compound and target were hits.

How the values were obtained:
Assay in all cases: log2 fold change, soluble protein after heating vs DMSO (PISA); higher = thermal stabilisation; K562 cells, 10 uM, 30 min; active = over 0.2 and 3.5 SD of the protein, either way, in both replicates (recomputed)
[1] = compound: CC1=C(C=C(C=C1)NC(=O)C2=CC(=CC=C2)N(C)C)NC(=O)C3=CC=C(C=C3)O
How it was run: (§1)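 K562 cells at 2×10^6 cells/mL were treated for 30 min with 10 μM compound, and aliquots were heated for 3 min over 48°C-58°C before pooling. Extraction used PBS with 0.5% NP-40 at 4°C, and soluble protein was the supernatant after 21,000xg for 90 min, measured by TMTpro 16plex LC-MS/MS with channel sums equalised. Thermal stability values, relative to control samples and from duplicates, are log2 fold changes.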

[2] = compound: CC1=CC=C(C=C1)SC2=C3C=C(SC3=CN=C2)C(=O)N
How it was run: as §1

[3] = compound: CC1=NC(=CC=C1)C2=C(N=C(N2)C(C)(C)C)C3=CC4=NC=CN=C4C=C3
How it was run: as §1

[4] = compound: CCCCN(Cc1ccc(C(=O)NO)cc1)C(=O)Nc1ccccc1 [Nexturastat A]
How it was run: as §1

[5] = compound: CCCS(=O)(=O)Nc1ccc(F)c(C(=O)c2c[nH]c3ncc(-c4ccc(Cl)cc4)cc23)c1F [vemurafenib]
How it was run: as §1

[6] = compound: CCCS(=O)(=O)Nc1ccc(F)c(C(=O)c2c[nH]c3ncc(Cl)cc23)c1F
How it was run: as §1

[7] = compound: CCN(CC)Cc1ccc2cc(COC(=O)Nc3ccc(C(=O)NO)cc3)ccc2c1 [givinostat]
How it was run: as §1

[8] = compound: CCN(CCCOc1ccc2c(Nc3cc(CC(=O)Nc4cccc(F)c4)[nH]n3)ncnc2c1)CCOP(=O)(O)O [barasertib]
How it was run: as §1

[9] = compound: CCCc1cc(C)[nH]c(=O)c1CNC(=O)c1cc(-c2ccnc(N3CCN(C)CC3)c2)cc2c1cnn2C(C)C
How it was run: as §1

[10] = compound: CC1=C(C=C(C=C1)NC(=O)C2=CC(=CC=C2)C(C)(C)C#N)NC3=CC4=C(C=C3)N=CN(C4=O)C
How it was run: as §1

Measured: log2 fold change

PDE4A (UniProt P27815)
inactive: [1] -0.028 | [2] -0.047 | [3] 0.062 | [4] 0.061 | [5] 0.006 | [6] 0.024 | [7] 0.015 | [8] 0.049

PPP1R12B isoform 6 (UniProt O60237)
inactive: [7] 0.252 | [8] 0.108

PMS2CL (UniProt Q68D20)
inactive: [1] 0.089 | [4] -0.109 | [9] 0.129

PTP4A3 (UniProt O75365)
inactive: [5] 0.207 | [8] -0.01

PHC3 isoform 7 (UniProt Q8NDX5)
inactive: [10] 0.102 | [2] 0.088 | [3] 0.266 | [4] -0.43 | [6] 0.096 | [9] 0.116 | [7] 0.17 | [8] 0

PIAS4 (UniProt Q8N2W9)
UniProt Q8N2W9, sequence (Q8N2W9 whole entry, looked up): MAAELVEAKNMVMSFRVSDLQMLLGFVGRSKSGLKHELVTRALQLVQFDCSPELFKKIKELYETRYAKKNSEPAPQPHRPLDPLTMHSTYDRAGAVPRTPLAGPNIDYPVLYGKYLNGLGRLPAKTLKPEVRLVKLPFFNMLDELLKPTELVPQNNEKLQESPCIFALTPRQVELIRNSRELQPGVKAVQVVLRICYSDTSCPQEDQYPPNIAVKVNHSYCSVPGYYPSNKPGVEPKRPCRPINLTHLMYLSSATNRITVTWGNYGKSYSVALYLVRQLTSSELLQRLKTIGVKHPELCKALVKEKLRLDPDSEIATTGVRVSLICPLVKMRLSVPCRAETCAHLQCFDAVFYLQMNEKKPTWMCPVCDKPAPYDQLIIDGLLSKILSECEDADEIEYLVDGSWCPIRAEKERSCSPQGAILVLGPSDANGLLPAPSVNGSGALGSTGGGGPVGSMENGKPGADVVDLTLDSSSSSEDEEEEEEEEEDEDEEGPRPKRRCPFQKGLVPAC
inactive: [1] -0.137 | [2] -0.101 | [3] 0.222 | [4] 0.353 | [6] 0.07 | [9] 1.31

PRKD2 (UniProt M0R346)
inactive: [10] -0.011 | [4] 0.236 | [8] -0.337

PSMC3 (UniProt E9PLG2)
inactive: [10] -0.381 | [3] -0.217 | [4] 0.04 | [5] -0.157 | [9] -0.08 | [8] 0.02

PSMA3 (UniProt G3V4X5)
inactive: [1] -0.046 | [2] -0.117 | [3] 0.184 | [5] -0.012 | [6] 0.013 | [8] 0.103

PHLDB1 isoform 2 (UniProt Q86UU1)
inactive: [1] 0.01 | [2] 0.047 | [3] 0.047 | [4] 0.045 | [5] 0.031 | [6] 0.016 | [9] 0.14 | [7] -0.012 | [8] 0.117

PUF60 isoform 2 (UniProt Q9UHX1)
inactive: [1] 0.04 | [2] 0.199 | [5] 0.135 | [6] 0.35 | [9] 0.123 | [8] 0.095

PHRF1 (UniProt Q9P1Y6)
inactive: [1] -0.052 | [2] -0.034 | [6] -0.058 | [9] 0.146 | [7] 0.034

PAN2 (UniProt Q504Q3)
inactive: [5] -0.128 | [8] 0.088

PRKCE (UniProt Q02156)
active: [7] -0.393
inactive: [10] 0.041 | [2] -0.012 | [3] 0.048 | [4] -0.242 | [5] 0.077 | [6] 0.085 | [9] -0.02 | [8] 0.013

PSMB9 (UniProt P28065)
inactive: [10] -0.137 | [2] -0.032 | [3] -0.342 | [4] -0.233 | [5] -0.08 | [6] -0.047 | [7] -0.179 | [8] 0.12

PSMC1 (UniProt G3V4X1)
inactive: [2] -0.384 | [6] -0.154 | [7] 0.095

PSMD8 (UniProt K7ERW6)
inactive: [3] -0.283 | [5] -0.236

PUM1 (UniProt Q14671)
inactive: [3] -0.028 | [7] 0.08

PCBP2 (UniProt F8VRH0)
inactive: [10] 0.419 | [2] 0.019 | [3] 0.172 | [4] 0.136 | [5] -0.235 | [6] 0.123 | [9] -0.199 | [7] 0.04 | [8] -0.201

PDE6D (UniProt O43924)
inactive: [10] -0.081 | [3] -0.117 | [4] 0.15 | [5] -0.022 | [9] -0.028 | [7] -0.052 | [8] 0.002

PCF11 (UniProt O94913)
UniProt O94913, sequence (O94913 whole entry, looked up): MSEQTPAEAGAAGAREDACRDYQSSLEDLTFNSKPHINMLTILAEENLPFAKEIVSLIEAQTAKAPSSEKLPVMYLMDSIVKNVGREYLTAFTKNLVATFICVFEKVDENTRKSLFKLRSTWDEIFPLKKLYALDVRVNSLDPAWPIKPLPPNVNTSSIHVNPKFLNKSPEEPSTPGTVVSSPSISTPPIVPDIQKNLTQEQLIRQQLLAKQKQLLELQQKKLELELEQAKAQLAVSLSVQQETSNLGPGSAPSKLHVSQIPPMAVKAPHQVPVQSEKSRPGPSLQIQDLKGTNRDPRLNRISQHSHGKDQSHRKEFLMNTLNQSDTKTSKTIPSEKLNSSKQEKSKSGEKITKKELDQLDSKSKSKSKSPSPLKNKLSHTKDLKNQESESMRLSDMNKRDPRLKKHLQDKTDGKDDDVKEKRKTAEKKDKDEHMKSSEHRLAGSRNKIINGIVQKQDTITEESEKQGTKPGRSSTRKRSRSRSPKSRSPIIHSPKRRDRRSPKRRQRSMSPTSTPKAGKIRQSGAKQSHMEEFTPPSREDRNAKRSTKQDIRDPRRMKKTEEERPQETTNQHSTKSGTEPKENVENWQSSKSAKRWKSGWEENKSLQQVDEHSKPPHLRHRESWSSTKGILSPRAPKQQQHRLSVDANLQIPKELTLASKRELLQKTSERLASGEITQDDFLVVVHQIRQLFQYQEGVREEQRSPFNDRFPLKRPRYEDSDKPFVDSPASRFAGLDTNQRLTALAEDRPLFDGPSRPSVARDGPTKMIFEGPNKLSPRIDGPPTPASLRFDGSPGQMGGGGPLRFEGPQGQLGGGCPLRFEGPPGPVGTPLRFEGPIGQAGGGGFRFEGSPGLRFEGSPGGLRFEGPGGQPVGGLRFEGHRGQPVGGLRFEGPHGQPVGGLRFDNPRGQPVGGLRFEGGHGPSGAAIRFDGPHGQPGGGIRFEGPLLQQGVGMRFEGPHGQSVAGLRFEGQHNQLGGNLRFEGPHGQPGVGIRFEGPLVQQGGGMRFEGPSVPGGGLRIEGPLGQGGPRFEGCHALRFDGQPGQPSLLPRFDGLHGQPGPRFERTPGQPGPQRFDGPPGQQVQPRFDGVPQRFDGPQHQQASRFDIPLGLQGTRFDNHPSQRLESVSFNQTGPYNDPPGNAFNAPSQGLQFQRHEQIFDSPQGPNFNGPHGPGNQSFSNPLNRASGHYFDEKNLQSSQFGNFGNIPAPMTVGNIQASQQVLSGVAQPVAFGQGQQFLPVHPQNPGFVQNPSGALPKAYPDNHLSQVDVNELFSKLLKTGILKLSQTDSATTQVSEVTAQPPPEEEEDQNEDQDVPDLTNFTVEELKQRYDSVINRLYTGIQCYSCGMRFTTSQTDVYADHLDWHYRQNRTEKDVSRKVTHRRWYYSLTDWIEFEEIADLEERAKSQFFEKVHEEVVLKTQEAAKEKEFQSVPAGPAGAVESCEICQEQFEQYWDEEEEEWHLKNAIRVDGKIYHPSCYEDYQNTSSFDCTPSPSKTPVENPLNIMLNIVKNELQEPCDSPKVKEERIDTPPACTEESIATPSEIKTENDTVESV
inactive: [1] 0.045 | [2] 0.019 | [3] -0.018 | [5] -0.058 | [6] 0.006 | [9] -0.3 | [8] -0.168

PPP2R5B (UniProt Q15173)
inactive: [2] -0.131 | [5] -0.104 | [6] 0.104 | [9] -0.013 | [7] 0.083 | [8] 0.009

PIM1 isoform 2 (UniProt P11309)
inactive: [9] -0.566

PLCXD1 (UniProt Q9NUJ7)
inactive: [1] 0.05 | [8] -0.003

PIGH (UniProt Q14442)
inactive: [1] 0.001 | [2] 0.027 | [3] 0 | [4] 0.141 | [5] 0 | [6] -0.025 | [9] -0.069 | [7] -0.011 | [8] -0.219

PSD3 (UniProt Q9NYI0)
inactive: [1] -0.059 | [2] -0.01 | [3] 0.023 | [5] -0.019 | [6] 0.049 | [9] 0.025

POLR2E (UniProt P19388)
inactive: [1] -0.094 | [2] 0 | [3] -0.091 | [4] 0.005 | [5] 0.031 | [6] 0.018 | [9] 0.099 | [7] -0.007 | [8] -0.03

PTEN isoform 2 (UniProt P60484)
inactive: [1] -0.035 | [2] 0.13 | [3] 0.064 | [6] -0.016 | [7] -0.086

PMVK (UniProt Q15126)
inactive: [10] 0.006 | [4] 0.085 | [5] -0.041 | [9] 0.016 | [7] -0.068 | [8] 0.014

PDE4DIP (UniProt E9PS60)
inactive: [3] 0.013 | [5] -0.214 | [7] 0.016

PRR14L (UniProt Q5THK1)
UniProt Q5THK1, sequence (Q5THK1 whole entry, looked up): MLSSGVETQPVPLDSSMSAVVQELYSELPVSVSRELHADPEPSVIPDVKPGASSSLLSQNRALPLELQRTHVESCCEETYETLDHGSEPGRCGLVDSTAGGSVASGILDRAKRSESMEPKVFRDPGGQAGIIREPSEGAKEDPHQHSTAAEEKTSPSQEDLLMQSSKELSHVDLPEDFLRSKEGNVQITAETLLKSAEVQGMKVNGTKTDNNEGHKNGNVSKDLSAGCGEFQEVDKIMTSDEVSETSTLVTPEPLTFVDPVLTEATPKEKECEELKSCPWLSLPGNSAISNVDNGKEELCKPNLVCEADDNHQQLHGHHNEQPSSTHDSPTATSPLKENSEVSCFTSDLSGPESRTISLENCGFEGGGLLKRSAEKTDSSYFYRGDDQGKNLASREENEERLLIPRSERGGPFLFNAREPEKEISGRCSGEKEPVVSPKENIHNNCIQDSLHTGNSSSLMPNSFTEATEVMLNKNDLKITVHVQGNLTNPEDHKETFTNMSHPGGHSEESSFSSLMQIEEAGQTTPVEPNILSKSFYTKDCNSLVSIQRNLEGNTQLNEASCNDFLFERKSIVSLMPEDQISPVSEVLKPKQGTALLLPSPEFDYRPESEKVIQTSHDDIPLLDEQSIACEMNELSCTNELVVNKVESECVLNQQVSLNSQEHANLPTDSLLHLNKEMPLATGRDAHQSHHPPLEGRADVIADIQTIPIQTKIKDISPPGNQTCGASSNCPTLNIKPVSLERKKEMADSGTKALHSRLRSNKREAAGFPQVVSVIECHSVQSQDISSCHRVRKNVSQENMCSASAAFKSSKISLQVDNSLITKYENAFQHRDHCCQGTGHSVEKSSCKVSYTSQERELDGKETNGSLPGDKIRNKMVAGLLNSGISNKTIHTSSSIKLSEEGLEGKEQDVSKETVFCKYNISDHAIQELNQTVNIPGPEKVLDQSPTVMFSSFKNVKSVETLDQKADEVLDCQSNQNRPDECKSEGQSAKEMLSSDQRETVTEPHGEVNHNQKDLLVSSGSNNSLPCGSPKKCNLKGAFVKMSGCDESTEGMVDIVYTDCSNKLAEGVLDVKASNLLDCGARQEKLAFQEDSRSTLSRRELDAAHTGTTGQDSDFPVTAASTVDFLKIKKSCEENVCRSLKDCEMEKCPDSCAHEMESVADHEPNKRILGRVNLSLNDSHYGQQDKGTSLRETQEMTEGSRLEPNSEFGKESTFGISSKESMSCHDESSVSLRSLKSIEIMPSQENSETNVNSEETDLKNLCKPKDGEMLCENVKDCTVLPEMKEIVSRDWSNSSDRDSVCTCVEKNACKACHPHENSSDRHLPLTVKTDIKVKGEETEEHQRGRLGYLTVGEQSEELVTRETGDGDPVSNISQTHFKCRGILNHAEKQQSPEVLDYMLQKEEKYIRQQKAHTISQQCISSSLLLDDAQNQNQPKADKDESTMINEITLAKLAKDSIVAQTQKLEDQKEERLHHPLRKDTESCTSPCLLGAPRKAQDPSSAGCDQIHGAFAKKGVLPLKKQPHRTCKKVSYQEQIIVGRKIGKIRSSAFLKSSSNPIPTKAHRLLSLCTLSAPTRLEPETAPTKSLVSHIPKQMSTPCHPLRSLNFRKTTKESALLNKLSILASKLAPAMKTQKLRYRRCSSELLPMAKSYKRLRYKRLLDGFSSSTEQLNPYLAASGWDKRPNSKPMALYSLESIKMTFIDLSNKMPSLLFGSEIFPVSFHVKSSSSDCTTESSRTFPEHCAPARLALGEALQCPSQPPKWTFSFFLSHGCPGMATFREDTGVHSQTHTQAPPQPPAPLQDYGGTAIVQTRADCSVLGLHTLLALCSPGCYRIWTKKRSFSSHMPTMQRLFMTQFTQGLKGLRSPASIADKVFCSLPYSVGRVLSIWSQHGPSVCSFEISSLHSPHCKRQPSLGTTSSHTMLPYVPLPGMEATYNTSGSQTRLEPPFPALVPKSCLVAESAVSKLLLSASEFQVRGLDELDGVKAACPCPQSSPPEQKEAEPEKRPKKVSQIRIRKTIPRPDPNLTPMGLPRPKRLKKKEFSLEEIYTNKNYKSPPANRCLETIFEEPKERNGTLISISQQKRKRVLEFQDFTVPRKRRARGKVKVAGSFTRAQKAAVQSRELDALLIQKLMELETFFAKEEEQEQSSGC
active: [5] -0.62
inactive: [2] -0.039 | [6] -0.038

PRKX (UniProt P51817)
UniProt P51817, sequence (P51817 whole entry, looked up): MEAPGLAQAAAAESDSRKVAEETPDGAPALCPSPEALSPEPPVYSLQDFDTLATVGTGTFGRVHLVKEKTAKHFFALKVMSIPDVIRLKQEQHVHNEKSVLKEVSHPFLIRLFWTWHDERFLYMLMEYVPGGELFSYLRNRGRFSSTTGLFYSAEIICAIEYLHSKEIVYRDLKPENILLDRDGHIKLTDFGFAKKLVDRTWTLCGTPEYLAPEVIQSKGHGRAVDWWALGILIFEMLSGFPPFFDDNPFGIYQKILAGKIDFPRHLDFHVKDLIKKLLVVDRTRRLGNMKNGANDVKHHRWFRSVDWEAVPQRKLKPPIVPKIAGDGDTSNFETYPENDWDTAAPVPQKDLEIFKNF
inactive: [9] -0.103 | [7] 0.036 | [8] 0.126

PSMA3 (UniProt H0YJ03)
inactive: [1] 0.019 | [2] 0.019 | [3] -0.194 | [5] -0.145 | [6] -0.134

PCBP2 (UniProt F8VZX2)
inactive: [1] -0.14 | [3] 0.005 | [9] -0.098 | [7] 0.009 | [8] -0.173

POLR2M (UniProt Q6EEV4)
inactive: [10] 0.091 | [2] -0.062 | [3] 0.046 | [4] -0.403 | [5] 0.017 | [6] -0.066 | [9] -0.073 | [7] -0.105 | [8] -0.055

PPP2R5C isoform 2 (UniProt Q13362)
UniProt Q13362, sequence (Q13362 whole entry, looked up): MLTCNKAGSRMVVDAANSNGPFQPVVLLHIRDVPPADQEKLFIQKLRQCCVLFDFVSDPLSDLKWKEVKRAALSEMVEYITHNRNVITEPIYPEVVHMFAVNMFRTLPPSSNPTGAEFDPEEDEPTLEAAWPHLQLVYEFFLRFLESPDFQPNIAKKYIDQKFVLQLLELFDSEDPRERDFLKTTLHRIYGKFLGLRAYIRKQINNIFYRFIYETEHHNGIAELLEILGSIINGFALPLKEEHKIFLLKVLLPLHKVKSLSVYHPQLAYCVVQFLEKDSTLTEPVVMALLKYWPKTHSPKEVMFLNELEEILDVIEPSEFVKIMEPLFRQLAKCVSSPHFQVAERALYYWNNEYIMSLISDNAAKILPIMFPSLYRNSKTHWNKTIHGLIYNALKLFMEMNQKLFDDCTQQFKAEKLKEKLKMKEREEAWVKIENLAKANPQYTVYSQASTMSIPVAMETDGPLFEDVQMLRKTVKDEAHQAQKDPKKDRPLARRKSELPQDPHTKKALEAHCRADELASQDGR
inactive: [1] -0.047 | [3] 0.022 | [9] -0.016 | [7] 0.048 | [8] 0.055

PCNX1 (UniProt Q96RV3)
active: [6] -0.58
inactive: [2] -0.373 | [4] 0.106 | [5] 0.025 | [9] -0.035 | [8] 0.026
